In the library only some 5.7% were active in any assay of this set; here they are far more common.
TGFb SMAD3 inh – qHTS for Inhibitors of TGF-b; HepG2 CAGA-GFP TGF-b/SMAD3 reporter, GFP fluorescence, 18 h; TGF-beta stimulated, 500 pg/mL final; Potency, µM (top dose mostly 46.1 µM), for the others: at the top dose activity, negative = inhibition, usual class: inhibitors; actives 1.2% (n = 410,000); note: potency is the fitted concentration of half-maximal effect; % is set by controls: 0 for no effect and ±100 for the full control effect; nearly all actives have a fitted effect of over 65% in size
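Using HEPG2 CAGA-GFP reporter cells at 1000 cells/well, we pinned test compounds, stimulated with recombinant TGF-beta (500 pg/mL final) and measured total well GFP after 18 h.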
S2 tox – Viability Counterscreen for Primary qHTS for Inhibitors of ATXN expression; Potency, µM (top dose mostly 56.7 µM), usual class: cytotoxic; S2 cells (HEK-293 line with an ATXN2-luciferase reporter) viability, CellTiter-Fluor protease fluorescence, 24 h; actives 0.49% (n = 400,000); note: potency is the fitted concentration of half-maximal effect; nearly all actives have a fitted effect of over 40% in size
ATXN2 expr inh – Primary qHTS for Inhibitors of ATXN expression. HEK-293 ATXN2-luciferase reporter, luminescence, 24 h. Potency, µM (highest dose often 57 µM), without a hit: top-dose activity change, negative = inhibition, actives largely listed as inhibitors. actives 0.72% (n = 360,000). AID 1745845, 2022; note: potency is the fitted concentration of half-maximal effect; % is set by controls: 0 for no effect and ±100 for the full control effect; nearly all actives have a fitted effect of over 55% in size
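ATXN2-luciferase reporter cells (luciferase flanked by upstream and downstream ATXN2 gene portions) were treated 24 h at 37 °C with compounds at up to 57 uM. SteadyGlo luminescence gave expression; GF-AFC fluorescence gave viability.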
HepG2 viability – qHTS for Inhibitors of TGF-b: Cytotox Counterscreen. Potency, µM (doses to about 46.1 µM), without a hit: top-dose activity change, negative = cytotoxicity, most hits filed as cytotoxic. HepG2 CAGA-GFP viability, ATP luminescence, 18 h. AID 588856, 2011. actives 0.76% (n = 410,000); note: potency is the fitted concentration of half-maximal effect
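HepG2 CAGA-GFP cells (1000/well, DMEM with 1% FBS) received compound, then TGF-beta at 500 pg/mL final, and were incubated 18 hours at 37 degrees C. Viability was read by CellTiter-Glo luminescence. Media-only wells were set as complete cell-killing and DMSO as no toxicity.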
IL-1B inflam inh – qHTS for Inhibitors of Inflammasome Signaling: IL-1-beta AlphaLISA Primary Screen; activity change, % at 57.5 µM; actives 4.7% (n = 360,000); THP-1 LPS/ATP IL-1B secretion, AlphaLISA, 16 h; hits give low values; in the data active = activity change below about -50%; inconclusive = mostly about -30% to -49%; note: % is set by controls: 0 for no effect and ±100 for the full control effect
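Secreted IL-1B measured by AlphaLISA bead assay after 16 h compound exposure of THP-1 cells; compounds (final up to 57.5 uM) added 1 h before LPS (250 ng/mL) and ATP (1.25 mM) stimulation; lower signal means less secretion.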
Numbers without * were called inactive. Unless noted, calls come from the whole dose curve; as a rule, active = well fitted curve in the direction sought with a large enough effect; inconclusive = small, poorly fitted or top-dose-only effect, or another doubt; inactive = no such curve, though single readings can be large; an effect the other way counts as inactive or inconclusive.

For COc1ccccc1NC(=O)C(Cc1ccccc1)NS(=O)(=O)c1cccc2nsnc12 (centres undefined) the results were TGFb SMAD3 inh inconclusive, S2 tox inactive, ATXN2 expr inh -5.0% and HepG2 viability -28.3%.
Cc1c(C(=O)Nc2ccc(S(=O)(=O)N(C)C3CCN(C)CC3)cc2)oc2c(Cl)cccc12 was read as TGFb SMAD3 inh inconclusive, ATXN2 expr inh 25.1µM*, HepG2 viability -110.6% and IL-1B inflam inh -96.1*.
Screening Cc1cc(OCC(=O)Nc2ccc(N3CCN(C(=O)c4ccco4)CC3)cc2)cc(C)c1Cl returned TGFb SMAD3 inh inconclusive, S2 tox inconclusive, ATXN2 expr inh -28.2%, HepG2 viability -6.2% and IL-1B inflam inh -3.5.
`CCc1ccc(NC(=O)NCCc2c(C)nn(C)c2C)cc1` gave TGFb SMAD3 inh 1.3%, S2 tox inactive, ATXN2 expr inh 9.8% and HepG2 viability 2.9%.
C=C(C(=O)c1ccccc1)C(NC(C)(C)C)c1ccccc1 (centres undefined) was read as TGFb SMAD3 inh inconclusive, S2 tox inconclusive, ATXN2 expr inh 7.52µM*, HepG2 viability -88.9% and IL-1B inflam inh -101.5*.
Screening COc1ccc(C2c3c(ncn(CCCO)c3=N)Oc3ccc4ccccc4c32)cc1OC (centres undefined) returned TGFb SMAD3 inh inconclusive, S2 tox inconclusive, ATXN2 expr inh inconclusive, HepG2 viability -62.5% and IL-1B inflam inh -100.0*.
For CC1(C)CC(C(=O)N2CCOc3ccc(CN4CCN(Cc5ccccn5)CC4)cc3C2)CCO1 (centres undefined) the results were S2 tox inactive.
Screening C/C(=N\NC(=S)NCC(C)(C)C)c1cc(F)cc(F)c1O returned TGFb SMAD3 inh inconclusive, S2 tox inconclusive, ATXN2 expr inh inconclusive, HepG2 viability -13.1% and IL-1B inflam inh -109.7*.
For CCOC(=O)c1cnc(-n2nc(C)cc2C)nc1NCCO the results were TGFb SMAD3 inh 0.2%, S2 tox inactive, ATXN2 expr inh -2.0%, HepG2 viability -25.9% and IL-1B inflam inh -3.7.
CCc1ccc2c(c1)C(c1ccc([N+](=O)[O-])cc1)=NNC(c1ccc(F)cc1)=N2 was read as TGFb SMAD3 inh 0.9%, S2 tox inactive, ATXN2 expr inh 21.9%, HepG2 viability -1.0% and IL-1B inflam inh -53.1*.
`CCc1c(C)sc2c1CCN(C(=O)Nc1ccccc1Cl)C2c1ccc(OC)cc1` (centres undefined) gave TGFb SMAD3 inh -28.6%, S2 tox inconclusive, ATXN2 expr inh -25.9% and HepG2 viability -30.6%.
`O=C(Nc1ccc(S(=O)(=O)NC2=NCCCCC2)cc1)c1cccs1` gave TGFb SMAD3 inh 0.1%, S2 tox inactive, HepG2 viability -14.3% and IL-1B inflam inh 2.7.
For COc1ccc(-c2ccc3[nH]c4c(c3c2)CCN2C[C@@H]([C@H](C)O)[C@@H](N(C)C(=O)Nc3cc(Cl)cc(Cl)c3)C[C@@H]42)cc1 the results were TGFb SMAD3 inh inconclusive, ATXN2 expr inh -0.5%, HepG2 viability -63.2% and IL-1B inflam inh 0.0.
CCc1cc2cccc(C)c2nc1SCC(=O)N1CCN(C(=O)c2ccco2)CC1 was read as TGFb SMAD3 inh 11.2%, S2 tox inconclusive, ATXN2 expr inh inconclusive, HepG2 viability 2.7% and IL-1B inflam inh -18.9.
`COc1cc(N)c(N)cc1OC` gave TGFb SMAD3 inh -10.0% and HepG2 viability 6.8%.
Cc1ccc(NC(=S)N(CCCN2CCN(C)CC2)Cc2cccs2)cc1 was read as TGFb SMAD3 inh 7.1%, S2 tox inactive, ATXN2 expr inh -23.4%, HepG2 viability 11.2% and IL-1B inflam inh -19.2.
`CCC(C)C(NC(=O)c1ccc(Cl)cc1)C(=O)Nc1cccnc1` (centres undefined) gave TGFb SMAD3 inh -5.1%, S2 tox inactive, ATXN2 expr inh 7.9%, HepG2 viability -3.4% and IL-1B inflam inh -85.1*.
For Cc1cccc(C(=O)N2CCC(Cc3ccccc3)CC2)c1[N+](=O)[O-] the results were TGFb SMAD3 inh -3.2%, S2 tox inactive, ATXN2 expr inh -17.8%, HepG2 viability -31.7% and IL-1B inflam inh -86.9*.
For COc1ccc(-c2noc(CSc3nnc(-c4ccncc4)n3-c3cccc(C)c3)n2)cc1OC the results were TGFb SMAD3 inh -44.7%, S2 tox inconclusive, ATXN2 expr inh -25.6% and HepG2 viability -43.2%.
CN(C)c1ccc(-c2csc(C(O)(c3ccccc3)C(F)(F)F)n2)cc1 (centres undefined) was read as TGFb SMAD3 inh inconclusive, S2 tox inactive, ATXN2 expr inh 13.5%, HepG2 viability 15.8µM* and IL-1B inflam inh -12.1.
For CN1CCN(c2nc(Nc3ccc(F)cc3)nc(Nc3ccc(F)cc3)n2)CC1 the results were TGFb SMAD3 inh inconclusive, S2 tox inconclusive, ATXN2 expr inh 25.1µM*, HepG2 viability 12.6µM* and IL-1B inflam inh -56.4*.
`Cc1ccc(-n2c(SCC(=O)Nc3cccc(Cl)c3)nc3n[nH]c(C)c3c2=N)cc1` gave TGFb SMAD3 inh 1.78µM* and HepG2 viability 12.6µM*.
For COc1ccc(Nc2c(-c3ccc(OC)cc3)nc3cnccn23)cc1 the results were TGFb SMAD3 inh inconclusive, S2 tox inactive, HepG2 viability -6.4% and IL-1B inflam inh 94.8.
Screening CCn1nc(C)c(/C=N/NC(=O)CSc2ccccn2)c1C returned TGFb SMAD3 inh 0.0%, S2 tox inactive, ATXN2 expr inh 47.0%, HepG2 viability 4.47µM* and IL-1B inflam inh 5.6.
For CCN(Cc1nc(-c2ccccc2)no1)C(=O)c1ccc2c(c1)OCO2 the results were TGFb SMAD3 inh 4.8%, S2 tox inactive, ATXN2 expr inh -13.1%, HepG2 viability 12.8% and IL-1B inflam inh 27.2.
Screening CC1(C)CCC[C@@]2(C)[C@@H]1CC[C@@]1(C)OC(=O)C[C@H]21 returned ATXN2 expr inh -16.1%.
Cc1c(N/N=C(\C#N)C(=O)c2ccc(Cl)cc2)c(=O)n(-c2ccccc2)n1C was read as TGFb SMAD3 inh inconclusive, S2 tox inconclusive, ATXN2 expr inh 7.94µM*, HepG2 viability 3.3% and IL-1B inflam inh 36.2.
For Cc1cc(O)c(C(=O)/C=C/c2cccc([N+](=O)[O-])c2)c(=O)o1 the results were TGFb SMAD3 inh -11.1%, S2 tox inactive, ATXN2 expr inh -4.5%, HepG2 viability -6.3% and IL-1B inflam inh -2.9.
Screening COc1cc2nc(N(CCCN(C)C)C(=O)c3ccc(C(=O)c4ccccc4)cc3)sc2cc1OC returned TGFb SMAD3 inh inconclusive, ATXN2 expr inh inconclusive, HepG2 viability 15.8µM* and IL-1B inflam inh -105.1*.

Screening data (PubChem)
